Test results reported in the supplement of paper PMC10849652.
The full data set covers some 7,900 targets. This sample favours those with a hit. About 0.6% of all pairs of compound and target were hits.

Tests used:
Experiment in all cases: log2 fold change, soluble protein after heating vs DMSO (PISA); higher = thermal stabilisation; K562 cells, 10 uM, 30 min; active = over 0.2 and 3.5 SD of the protein, either way, in both replicates (recomputed)
[1] = compound: CC1=C(C=C(C=C1)NC(=O)C2=CC(=CC=C2)C(C)(C)C#N)NC3=CC4=C(C=C3)N=CN(C4=O)C
Method in brief: (§1)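 K562 cells at 2×10^6 cells/mL were given 10 μM compound for 30 min. Aliquots then went through 3 min of heating across 48°C-58°C, were pooled, and were extracted in PBS with 0.5% NP-40 at 4°C, and the supernatant after 21,000xg for 90 min was quantified by TMTpro 16plex LC-MS/MS with channel sums equalised. Thermal stability relative to control samples, from duplicates, is given as log2 fold change.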

[2] = compound: CC1=C(C=C(C=C1)NC(=O)C2=CC(=CC=C2)N(C)C)NC(=O)C3=CC=C(C=C3)O
Method in brief: as §1

[3] = compound: CC1=CC=C(C=C1)SC2=C3C=C(SC3=CN=C2)C(=O)N
Method in brief: as §1

[4] = compound: CC1=NC(=CC=C1)C2=C(N=C(N2)C(C)(C)C)C3=CC4=NC=CN=C4C=C3
Method in brief: as §1

Nexturastat A = compound: CCCCN(Cc1ccc(C(=O)NO)cc1)C(=O)Nc1ccccc1 [Nexturastat A]
Method in brief: as §1

vemurafenib = compound: CCCS(=O)(=O)Nc1ccc(F)c(C(=O)c2c[nH]c3ncc(-c4ccc(Cl)cc4)cc23)c1F [vemurafenib]
Method in brief: as §1

[5] = compound: CCCS(=O)(=O)Nc1ccc(F)c(C(=O)c2c[nH]c3ncc(Cl)cc23)c1F
Method in brief: as §1

[6] = compound: CCCc1cc(C)[nH]c(=O)c1CNC(=O)c1cc(-c2ccnc(N3CCN(C)CC3)c2)cc2c1cnn2C(C)C
Method in brief: as §1

givinostat = compound: CCN(CC)Cc1ccc2cc(COC(=O)Nc3ccc(C(=O)NO)cc3)ccc2c1 [givinostat]
Method in brief: as §1

barasertib = compound: CCN(CCCOc1ccc2c(Nc3cc(CC(=O)Nc4cccc(F)c4)[nH]n3)ncnc2c1)CCOP(=O)(O)O [barasertib]
Method in brief: as §1

[7] = compound: CC[C@@H]1C(=O)N(C)c2cnc(Nc3ccc(C(=O)NC4CCN(C)CC4)cc3OC)nc2N1C1CCCC1
Method in brief: as §1

volasertib = compound: CC[C@@H]1C(=O)N(C)c2cnc(Nc3ccc(C(=O)N[C@H]4CC[C@H](N5CCN(CC6CC6)CC5)CC4)cc3OC)nc2N1C(C)C [volasertib]
Method in brief: as §1

[8] = compound: CC[C@H](C)N1C=C(C2=C(C=C(C=C21)C3=CN=C(C=C3)N4CCNCC4)C(=O)NCC5=C(C=C(NC5=O)C)C)C
Method in brief: as §1

epoxomicin = compound: CC[C@H](C)[C@@H](C(=O)N[C@@H]([C@@H](C)O)C(=O)N[C@@H](CC(C)C)C(=O)[C@]1(CO1)C)NC(=O)[C@H]([C@@H](C)CC)N(C)C(=O)C [epoxomicin]
Method in brief: as §1

[9] = compound: CCn1c(C(=O)N(C2CC2)C2CC2)cc2c3c(ncn3C)c(Nc3cc(C)n(C)n3)nc21
Method in brief: as §1

[10] = compound: CCn1cc(-c2ccnc3[nH]c(-c4cccc(CN(C)C)c4)cc23)c(-c2ccc(NC(=O)N(C)C)cc2)n1
Method in brief: as §1

[11] = compound: CN(C)CC(=O)Nc1ccc2[nH]c(=O)c3ccccc3c2c1
Method in brief: as §1

rosiglitazone = compound: CN(CCOC1=CC=C(C=C1)C[C@H]2C(=O)NC(=O)S2)C3=CC=CC=N3 (racemic) [rosiglitazone]
Method in brief: as §1

[12] = compound: CN1C2=C(C3=C1C(=O)N(N=C3)CC4=CC(=CC=C4)N)SC(=C2)S(=O)C
Method in brief: as §1

[13] = compound: CN1CCC(CNc2ccc3ncc(-c4cccc(OC(F)(F)F)c4)n3n2)CC1
Method in brief: as §1

Measured: log2 fold change

POMK (UniProt Q9H5K3)
UniProt Q9H5K3, sequence (Q9H5K3 whole entry, looked up): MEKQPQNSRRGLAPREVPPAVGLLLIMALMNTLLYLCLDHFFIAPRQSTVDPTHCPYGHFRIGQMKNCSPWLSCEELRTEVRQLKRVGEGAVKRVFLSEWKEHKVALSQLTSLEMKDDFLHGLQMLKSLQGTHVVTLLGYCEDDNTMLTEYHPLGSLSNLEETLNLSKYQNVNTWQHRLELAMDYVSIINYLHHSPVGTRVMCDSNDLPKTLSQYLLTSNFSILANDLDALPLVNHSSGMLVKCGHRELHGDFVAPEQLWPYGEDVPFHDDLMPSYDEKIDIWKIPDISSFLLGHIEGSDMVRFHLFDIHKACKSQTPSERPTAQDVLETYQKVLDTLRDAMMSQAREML
inactive: [1] 0.029 | [2] -0.018 | [3] 0.028 | [4] 0 | Nexturastat A -0.01 | vemurafenib 0.04 | [5] 0.041 | [6] 0 | givinostat 0.002 | barasertib 0.11 | [7] -0.079 | volasertib -0.093 | [8] 0.014 | epoxomicin -0.05 | [9] 0.054 | [10] 0.054 | [11] -0.007 | rosiglitazone 0.012 | [12] 0.023 | [13] -0.082

PSMB4 (UniProt P28070)
UniProt P28070, sequence (P28070 whole entry, looked up): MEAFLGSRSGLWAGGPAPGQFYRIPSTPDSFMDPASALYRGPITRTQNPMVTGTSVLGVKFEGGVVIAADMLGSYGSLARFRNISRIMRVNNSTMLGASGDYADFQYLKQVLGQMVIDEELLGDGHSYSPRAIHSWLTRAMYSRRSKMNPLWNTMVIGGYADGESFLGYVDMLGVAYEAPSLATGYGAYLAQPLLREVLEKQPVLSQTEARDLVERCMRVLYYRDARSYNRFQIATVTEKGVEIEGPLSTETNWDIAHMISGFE
inactive: [1] -0.026 | [2] 0.02 | [3] -0.075 | [4] -0.031 | Nexturastat A 0.023 | vemurafenib -0.027 | [5] -0.029 | [6] 0.008 | givinostat -0.008 | barasertib -0.052 | [7] 0.073 | volasertib 0.114 | [8] -0.043 | epoxomicin -0.202 | [9] 0.011 | [10] 0.031 | [11] -0.028 | rosiglitazone -0.045 | [12] 0.021 | [13] 0.057

PLCB3 (UniProt Q01970)
UniProt Q01970, sequence (Q01970 whole entry, looked up): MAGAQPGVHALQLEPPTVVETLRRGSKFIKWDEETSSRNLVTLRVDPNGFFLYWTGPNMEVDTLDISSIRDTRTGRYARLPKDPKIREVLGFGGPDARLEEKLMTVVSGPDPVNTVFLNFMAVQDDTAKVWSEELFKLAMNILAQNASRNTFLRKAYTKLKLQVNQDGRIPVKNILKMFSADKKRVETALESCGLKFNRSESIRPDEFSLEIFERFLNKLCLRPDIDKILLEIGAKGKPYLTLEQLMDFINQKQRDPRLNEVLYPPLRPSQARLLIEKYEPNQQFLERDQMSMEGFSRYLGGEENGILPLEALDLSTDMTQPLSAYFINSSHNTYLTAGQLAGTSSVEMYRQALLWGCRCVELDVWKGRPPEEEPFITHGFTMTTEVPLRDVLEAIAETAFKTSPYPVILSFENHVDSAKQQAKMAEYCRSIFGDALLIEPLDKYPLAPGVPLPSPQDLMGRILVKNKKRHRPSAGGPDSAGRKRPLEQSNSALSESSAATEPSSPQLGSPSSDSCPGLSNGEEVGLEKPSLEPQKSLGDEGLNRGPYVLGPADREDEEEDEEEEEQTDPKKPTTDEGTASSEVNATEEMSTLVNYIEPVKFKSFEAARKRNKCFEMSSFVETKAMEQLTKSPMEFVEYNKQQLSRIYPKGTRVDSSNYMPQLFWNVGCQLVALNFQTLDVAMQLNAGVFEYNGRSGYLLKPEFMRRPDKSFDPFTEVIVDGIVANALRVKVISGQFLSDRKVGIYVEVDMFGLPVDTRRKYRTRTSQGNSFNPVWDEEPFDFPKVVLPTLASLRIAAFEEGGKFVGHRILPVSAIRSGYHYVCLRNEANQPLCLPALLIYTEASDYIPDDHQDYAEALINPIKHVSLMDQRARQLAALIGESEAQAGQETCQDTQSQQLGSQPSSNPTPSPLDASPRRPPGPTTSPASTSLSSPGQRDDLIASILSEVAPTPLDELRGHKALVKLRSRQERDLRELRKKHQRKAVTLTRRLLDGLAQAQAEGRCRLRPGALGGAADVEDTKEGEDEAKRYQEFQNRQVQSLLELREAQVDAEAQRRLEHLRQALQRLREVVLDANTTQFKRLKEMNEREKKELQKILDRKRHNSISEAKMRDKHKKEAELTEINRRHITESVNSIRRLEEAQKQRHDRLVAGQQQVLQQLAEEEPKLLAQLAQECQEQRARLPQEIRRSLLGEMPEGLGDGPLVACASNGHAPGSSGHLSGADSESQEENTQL
active: [13] -0.246
inactive: [1] 0.033 | [2] -0.04 | [3] 0.021 | [4] 0.033 | Nexturastat A -0.019 | vemurafenib 0.024 | [5] 0.045 | [6] -0.032 | givinostat -0.014 | barasertib 0.018 | [7] -0.05 | volasertib -0.037 | [8] 0.044 | epoxomicin 0.009 | [9] 0.026 | [10] -0.08 | [11] 0.02 | rosiglitazone 0.058 | [12] -0.009

PRMT8 (UniProt Q9NR22)
UniProt Q9NR22, sequence (Q9NR22 whole entry, looked up): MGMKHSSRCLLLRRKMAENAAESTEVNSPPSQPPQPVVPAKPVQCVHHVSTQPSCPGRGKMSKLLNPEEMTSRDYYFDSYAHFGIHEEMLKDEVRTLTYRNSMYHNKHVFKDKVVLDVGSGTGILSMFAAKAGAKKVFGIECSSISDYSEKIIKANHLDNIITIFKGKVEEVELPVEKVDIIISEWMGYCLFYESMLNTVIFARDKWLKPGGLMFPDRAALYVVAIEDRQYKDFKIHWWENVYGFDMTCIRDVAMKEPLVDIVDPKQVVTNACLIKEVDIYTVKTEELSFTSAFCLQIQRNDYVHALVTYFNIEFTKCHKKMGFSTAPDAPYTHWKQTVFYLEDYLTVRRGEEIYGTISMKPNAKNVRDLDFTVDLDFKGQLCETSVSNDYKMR
inactive: [1] 0.285 | [2] -0.033 | [3] 0.097 | [4] 0.016 | Nexturastat A -0.125 | vemurafenib 0.028 | [5] 0.156 | [6] -0.009 | givinostat -0.043 | barasertib 0.031 | [7] 0.019 | volasertib -0.074 | [8] 0.011 | epoxomicin 0.017 | [9] 0.035 | [10] -0.087 | [11] -0.022 | rosiglitazone -0.026 | [12] -0.117 | [13] -0.009

PSMD9 (UniProt O00233)
UniProt O00233, sequence (O00233 whole entry, looked up): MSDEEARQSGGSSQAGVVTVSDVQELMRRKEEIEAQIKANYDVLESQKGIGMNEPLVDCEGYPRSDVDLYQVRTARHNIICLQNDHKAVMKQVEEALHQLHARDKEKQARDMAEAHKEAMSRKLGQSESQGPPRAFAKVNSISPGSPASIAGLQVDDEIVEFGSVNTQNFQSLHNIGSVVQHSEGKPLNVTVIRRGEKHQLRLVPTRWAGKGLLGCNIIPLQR
inactive: [1] -0.012 | [2] 0.018 | [3] 0.021 | [4] 0.012 | Nexturastat A -0.068 | vemurafenib -0.014 | [5] -0.021 | [6] -0.016 | givinostat -0.004 | barasertib 0 | [7] -0.011 | volasertib 0.086 | [8] 0.004 | epoxomicin -0.04 | [9] -0.009 | [10] -0.137 | [11] -0.01 | rosiglitazone 0.002 | [12] -0.034 | [13] 0.127

PPP1R14A (UniProt Q96A00)
UniProt Q96A00, sequence (Q96A00 whole entry, looked up): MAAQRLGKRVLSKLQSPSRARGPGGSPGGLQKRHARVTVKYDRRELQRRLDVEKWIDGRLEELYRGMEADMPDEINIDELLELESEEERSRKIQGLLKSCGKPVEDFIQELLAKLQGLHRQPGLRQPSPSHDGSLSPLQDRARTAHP
inactive: [1] -0.002 | [2] -0.04 | [3] 0.004 | [4] 0.051 | Nexturastat A -0.006 | vemurafenib -0.005 | [5] -0.054 | [6] 0.062 | givinostat -0.004 | barasertib 0.013 | [7] 0.002 | volasertib 0.051 | [8] 0 | epoxomicin 0.058 | [9] -0.023 | [10] -0.067 | [11] -0.04 | rosiglitazone 0.016 | [12] -0.027 | [13] -0.091

PCBP2 isoform 3 (UniProt Q15366)
UniProt Q15366, sequence (Q15366 whole entry, looked up): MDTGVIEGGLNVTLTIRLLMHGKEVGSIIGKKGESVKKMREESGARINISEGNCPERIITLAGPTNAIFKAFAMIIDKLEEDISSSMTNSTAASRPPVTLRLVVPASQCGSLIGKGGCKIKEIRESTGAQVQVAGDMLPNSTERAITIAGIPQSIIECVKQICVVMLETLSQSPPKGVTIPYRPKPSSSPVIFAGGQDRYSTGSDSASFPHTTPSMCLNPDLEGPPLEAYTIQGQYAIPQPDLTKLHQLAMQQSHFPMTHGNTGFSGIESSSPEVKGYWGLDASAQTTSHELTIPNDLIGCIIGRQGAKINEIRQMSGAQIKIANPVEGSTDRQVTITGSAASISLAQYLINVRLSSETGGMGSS
active: volasertib -0.263
inactive: [1] 0.054 | [2] -0.024 | [3] 0.065 | [4] 0.149 | Nexturastat A -0.006 | vemurafenib 0.056 | [5] 0.129 | [6] -0.004 | givinostat 0.031 | barasertib 0.013 | [7] -0.069 | [8] 0.071 | epoxomicin 0.013 | [9] -0.036 | [10] -0.003 | [11] 0.043 | rosiglitazone 0.062 | [12] -0.001 | [13] -0.081

POP1 (UniProt Q99575)
UniProt Q99575, sequence (Q99575 whole entry, looked up): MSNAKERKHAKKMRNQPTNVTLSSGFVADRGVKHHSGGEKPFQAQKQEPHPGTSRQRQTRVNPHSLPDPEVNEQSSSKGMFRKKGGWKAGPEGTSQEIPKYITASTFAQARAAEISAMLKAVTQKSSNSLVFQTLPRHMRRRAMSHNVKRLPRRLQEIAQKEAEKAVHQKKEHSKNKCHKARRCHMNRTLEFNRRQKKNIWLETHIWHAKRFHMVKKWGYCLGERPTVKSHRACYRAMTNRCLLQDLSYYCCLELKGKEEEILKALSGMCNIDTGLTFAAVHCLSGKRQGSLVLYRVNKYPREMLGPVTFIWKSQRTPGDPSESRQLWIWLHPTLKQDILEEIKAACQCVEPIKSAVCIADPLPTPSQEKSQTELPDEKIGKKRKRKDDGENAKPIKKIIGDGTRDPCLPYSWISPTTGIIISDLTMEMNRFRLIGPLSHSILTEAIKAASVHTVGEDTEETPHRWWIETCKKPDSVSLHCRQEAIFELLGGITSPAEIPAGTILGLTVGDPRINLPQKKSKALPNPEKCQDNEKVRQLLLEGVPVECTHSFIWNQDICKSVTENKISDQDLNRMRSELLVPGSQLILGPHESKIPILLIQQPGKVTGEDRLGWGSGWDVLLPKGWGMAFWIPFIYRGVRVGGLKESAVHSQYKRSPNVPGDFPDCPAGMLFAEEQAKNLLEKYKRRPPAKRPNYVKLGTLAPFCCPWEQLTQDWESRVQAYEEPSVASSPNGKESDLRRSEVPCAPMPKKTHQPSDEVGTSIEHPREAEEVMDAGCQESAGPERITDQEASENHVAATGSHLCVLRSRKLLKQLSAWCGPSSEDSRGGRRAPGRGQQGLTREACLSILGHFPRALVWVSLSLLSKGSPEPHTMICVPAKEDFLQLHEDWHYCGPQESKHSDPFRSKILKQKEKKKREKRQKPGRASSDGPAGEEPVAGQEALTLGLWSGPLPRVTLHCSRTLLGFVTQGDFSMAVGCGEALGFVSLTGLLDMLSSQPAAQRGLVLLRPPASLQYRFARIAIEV
inactive: [1] 0.03 | [2] -0.001 | [3] 0.004 | [4] -0.02 | Nexturastat A -0.011 | vemurafenib -0.004 | [5] 0.021 | [6] 0.018 | givinostat -0.009 | barasertib -0.042 | [7] 0.069 | volasertib 0.092 | [8] 0.02 | epoxomicin -0.001 | [9] 0.006 | [10] 0.028 | [11] -0.019 | rosiglitazone -0.025 | [12] -0.009 | [13] 0.075
